Results: PubChem BioAssay (Tox21)
Results filed as inconclusive are left out. A call without a number means that no potency is given here. A number with no mark means an inactive call. Activity calls are given as the source filed them. Calls follow the shape of the dose curve; as a rule, active = well fitted cell-killing curve with a large enough effect in the repeat runs; inconclusive = weak or mixed curves, or effect the other way; inactive = flat fitted curve, though single readings scatter.

How the values were obtained:
[1] = cAMP Responsive Elements (CRE) small molecule antagonists, cell-based qHTS assay: qHTS cell viability counter screen (AID 2060913); also: nearly all actives have a fitted effect of over 40% in size
In short: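 CRE-bla HEK293T cells were seeded in assay medium with 10% dialyzed FBS, incubated 18 hrs at 37 C, then exposed to compounds plus 0.25 uM final NKH477 for 3 hrs. Viability was read by CellTiter-Glo luminescence after 30 min, in the same wells.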

[2] = cAMP Responsive Elements (CRE) small molecule agonists, cell-based qHTS assay: qHTS cell viability counter screen (AID 2060914);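 also: viability read after 3 h of compound exposure; nearly all actives have a fitted effect of over 50% in size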
In short: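 Cells are seeded and incubated 18 h, treated with compounds in DMSO for 3 h, read for the bla reporter, then given CellTiter-Glo; luminescence is measured after 30 min at room temperature.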

| Compound | Potency [1] | Potency [2] | viability change, negative = cytotoxic [1] | activity change, negative = cytotoxicity [2] |
| --- | --- | --- | --- | --- |
| N[C@@H](Cc1ccc(N(CCCl)CCCl)cc1)C(=O)O | inactive | inactive |  |  |
| CNC(=O)Oc1ccccc1C(C)C | inactive | inactive |  |  |
| Cc1ncc2n1-c1ccc(Cl)cc1C(c1ccccc1F)=NC2 | inactive | inactive |  |  |
| COc1ccc(CN2CCNCC2)c(OC)c1OC | inactive | inactive |  |  |
| C[N+](C)(C)CC(=O)O | inactive | inactive |  |  |
| CC1(C)CC(=O)CC(C)(C)N1[O] | inactive | inactive |  |  |
| CCN(CC)C(=O)Cl | inactive | inactive |  |  |
| C[N+](C)(C)CCCl | inactive | inactive |  |  |
| c1ccc(OCC2CO2)cc1 (centres undefined) | inactive | inactive |  |  |
| OCCCCO | inactive | inactive |  |  |
| C[C@]12CCC(=O)C(O)=C1CC[C@@H]1[C@@H]2CC[C@]2(C)C(=O)CC[C@@H]12 | inactive | inactive |  |  |
| CCCCn1cc[n+](C)c1C | inactive | inactive |  |  |
| CCNP(=S)(OC)O/C(C)=C/C(=O)OC(C)C (centres undefined) | inactive | inactive |  |  |
| O=C1OC(c2ccc(O)c(S(=O)(=O)O)c2)(c2ccc(O)c(S(=O)(=O)O)c2)c2c(Br)c(Br)c(Br)c(Br)c21 | inactive | inactive |  |  |
| O=P(O)(Oc1ccccc1)Oc1ccccc1 | inactive | inactive |  |  |
| COc1ccccc1N | inactive | inactive |  |  |
| CSc1nc(N=[N+]=[N-])nc(NC(C)C)n1 | inactive | inactive |  |  |
| O=[N+]([O-])c1ccccc1 | inactive | inactive |  |  |
| S=C1NCCN1 | inactive | inactive |  |  |

| Compound | Potency [1] | Potency [2] | viability change, negative = cytotoxic [1] | activity change, negative = cytotoxicity [2] |
| --- | --- | --- | --- | --- |
| Clc1ccc(CSC(Cn2ccnc2)c2ccc(Cl)cc2Cl)cc1 (centres undefined) | inactive | inactive |  |  |
| ClP(Cl)(Cl)(Cl)Cl | inactive | inactive |  |  |
| C/C=C/C=O | inactive | inactive |  |  |
| CSC(C)(C)/C=N/O | inactive | inactive |  |  |
| CCOP(=O)(N=C1SCCS1)OCC | inactive | inactive |  |  |
| CC1=C2C[C@H]3[C@@H](CC=C4C[C@@H](O)CC[C@@]43C)[C@@H]2CC[C@]12O[C@@H]1C[C@H](C)CN[C@H]1[C@H]2C | inactive | inactive |  |  |
| CC[n+]1ccccc1 | inactive | inactive |  |  |
| C[C@]1(O)CC[C@H]2[C@@H]3CCC4=CC(=O)CC[C@]4(C)[C@@]3(F)[C@@H](O)C[C@@]21C | inactive | inactive |  |  |
| CC(C)OC(=S)S | inactive | inactive |  |  |
| C1CCC2CCCCC2C1 (centres undefined) | inactive | inactive |  |  |
| CCNc1nc(Cl)nc(NCC)n1 | inactive | inactive |  |  |
| Cc1cccc(N)c1 | inactive | inactive |  |  |
| O=C(NC(=O)c1cc(F)c(F)cc1Cl)Nc1cc(F)ccc1N1CCC(C(=O)O)CC1 | inactive | inactive |  |  |
| C=COC(C)=O | inactive | inactive |  |  |
| CCCn1cc[n+](C)c1 | inactive | inactive |  |  |
| Cc1c([N+](=O)[O-])c(C)c([N+](=O)[O-])c(C(C)(C)C)c1[N+](=O)[O-] | inactive | inactive |  |  |
| CCCCCBr | inactive | inactive |  |  |
| C=C(C#N)CCC#N | inactive | inactive |  |  |
| O=[N+]([O-])c1ccccc1O | inactive | inactive |  |  |

| Compound | Potency [1] | Potency [2] | viability change, negative = cytotoxic [1] | activity change, negative = cytotoxicity [2] |
| --- | --- | --- | --- | --- |
| Brc1ccc(Br)cc1 | inactive | inactive |  |  |
| CON(C)C(=O)Nc1ccc(Br)c(Cl)c1 | inactive | inactive |  |  |
| CC(C)=CCOc1c2occc2cc2ccc(=O)oc12 | inactive | inactive |  |  |
| CC(=[OH+])/C=C(/C)[O-].CC(=[OH+])/C=C(\C)[O-].CC(=[OH+])/C=C(\C)[O-].[Fe] | inactive | inactive |  |  |
| CC(C)CBr | inactive | inactive |  |  |
| CCCCC(C#N)(Cn1cncn1)c1ccc(Cl)cc1 (centres undefined) | inactive | inactive |  |  |
| CC(C)(C)C(O)C(Oc1ccc(-c2ccccc2)cc1)n1cncn1 (centres undefined) | inactive | inactive |  |  |
| CCCCCCCCP(=O)(O)O | inactive | inactive |  |  |
| CCC1(c2ccccc2)CCC(=O)NC1=O (centres undefined) | inactive | inactive |  |  |
| O=[N+]([O-])CCO | inactive | inactive |  |  |
| CC(C)CON=O | inactive | inactive |  |  |
| CCCC1COC(Cn2cncn2)(c2ccc(Cl)cc2Cl)O1 (centres undefined) | inactive | inactive |  |  |
| Cc1ccc2nc3sc(=O)sc3nc2c1 |  |  | 10.1% [at 18.9 µM] | -6.15% [at 18.9 µM] |
| O=C(O)COc1cc(Cl)c(Cl)cc1Cl | inactive | inactive |  |  |
| BrCC(Br)C1CCC(Br)C(Br)C1 (centres undefined) | inactive | inactive |  |  |
| ClC(Cl)(Cl)c1ccccc1 | inactive | inactive |  |  |
| O=C(O)C(F)(F)C(F)(F)C(F)(F)C(F)(F)C(F)(F)C(F)(F)C(F)(F)C(F)(F)C(F)(F)F | inactive | inactive |  |  |
| O=[N+]([O-])c1ccccc1-c1ccccc1 | inactive | inactive |  |  |
| O=C(O)c1cc[c]([Hg][Cl])cc1 | inactive | inactive |  |  |
